This is part of a sample that, as a whole, favours compounds with a hit. Of some 83,000 tested, about 20% had one in any assay.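 96-well plates, one dose, 48 hours. Percent growth reported; active if below 10.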 A number with no mark means an inactive call. Calls of active or inactive are those of the source.
Tests used:
Assay in all cases: NCI-60 one-dose screen, 48 h (100 = growth as untreated, 0 = no growth, -100 = all killed)
[1] = system: HCT-15 colon; conditions: 10 µM unless noted
[2] = system: HT29 colon; conditions: 10 µM unless noted
[3] = system: U251 CNS; conditions: 10 µM unless noted
[4] = system: PC-3 prostate; conditions: 10 µM unless noted
[5] = system: SK-MEL-5 melanoma; conditions: 10 µM unless noted
[6] = system: UACC-62 melanoma; conditions: 10 µM unless noted
[7] = system: SK-MEL-28 melanoma; conditions: 10 µM unless noted
[8] = system: SK-MEL-2 melanoma; conditions: 10 µM unless noted
[9] = system: EKVX NSCLC; conditions: 10 µM unless noted
[10] = system: SN12C renal; conditions: 10 µM unless noted
[11] = system: UO-31 renal; conditions: 10 µM unless noted
[12] = system: TK-10 renal; conditions: 10 µM unless noted
[13] = system: ACHN renal; conditions: 10 µM unless noted
[14] = system: CAKI-1 renal; conditions: 10 µM unless noted
[15] = system: A498 renal; conditions: 10 µM unless noted
[16] = system: CCRF-CEM leukemia; conditions: 10 µM unless noted
[17] = system: MOLT-4 leukemia; conditions: 10 µM unless noted
[18] = system: SNB-19 CNS; conditions: 10 µM unless noted
[19] = system: LOX IMVI melanoma; conditions: 10 µM

Compound	growth [1]	growth [2]	growth [3]	growth [4]	growth [5]	growth [6]	growth [7]	growth [8]	growth [9]	growth [10]	growth [11]	growth [12]	growth [13]	growth [14]	growth [15]	growth [16]	growth [17]	growth [18]	growth [19]
C=C1CC[C@@H]2[C@]3(C)COC(c4cn[nH]c4-c4ccc(Br)cc4)O[C@@H]3CC[C@@]2(C)[C@@H]1C/C=C1/C(=O)OCC1O (stereo partly specified)	-62.6% (active)	0.504% (active)	-86.7% (active)	-44.1% (active)	-97% (active)	-79.1% (active)	-78% (active)	-68.4% (active)	-51% (active)	-64.9% (active)	-92.1% (active)	-65% (active)	-100% (active)	-40.9% (active)	97.8%	-6.18% (active)	2.63% (active)	–	–
Cc1ccc2c(c1)nc(-c1ccccc1)n2CC(=O)N=Nc1c(O)[nH]c2ccc(Br)cc12	-79.9% (active)	-67.6% (active)	-74.3% (active)	-78% (active)	-57.3% (active)	–	-88.3% (active)	-40.5% (active)	-77.2% (active)	-72.3% (active)	-90% (active)	-10% (active)	-99.9% (active)	-65.4% (active)	-37.2% (active)	23.8%	-42.1% (active)	-30.8% (active)	-93.6% (active)
CN(C)CCCNC(=O)c1cc(NC(=O)c2cc(NC(=O)c3ccc(C#Cc4ccccc4)cc3)cn2C)cn1C	-20.6% (active)	-68.4% (active)	-91.6% (active)	-30.8% (active)	-93.7% (active)	-33.1% (active)	47.1%	-88.8% (active)	27%	-18.5% (active)	36.1%	42.9%	19.2%	18.6%	83.5%	-24.3% (active)	-29.5% (active)	24.7%	–
C=C1CCC2C3(C)COC(c4cccs4)OC3CCC2(C)C1CC(Sc1ccccc1)C1=CCOC1=O (stereo unspecified)	44.3%	69.4%	69.1%	53.5%	89.2%	–	99.4%	98.2%	116%	46.4%	58.5%	118%	91.1%	101%	133%	1.2% (active)	52.9%	95.4%	-77.9% (active)
C=C1CC[C@@H]2[C@]3(C)COC(c4cn[nH]c4-c4cccc(Br)c4)O[C@@H]3CC[C@@]2(C)[C@@H]1C/C=C1/C(=O)OCC1O (stereo partly specified)	-67.5% (active)	1.52% (active)	-90.9% (active)	-47.9% (active)	-99.6% (active)	-83.2% (active)	–	-69.8% (active)	-62.3% (active)	-77.7% (active)	-100% (active)	-59.7% (active)	-100% (active)	-39.3% (active)	-93.7% (active)	-15.6% (active)	12.2%	-87.9% (active)	-100% (active)
COc1ccc(-c2ccnc(SCc3cc4ccccc4[nH]c3=O)n2)cc1	28.2%	29.5%	64.1%	–	59.1%	44.8%	73%	67.2%	69.8%	49.1%	68.4%	85.2%	74.4%	55.1%	93.2%	48.1%	11.1%	64%	–
